# Source: ChEMBL document CHEMBL3988442, “University of Dundee, Small-Polar-MMV Screening Library” (2021)
# Among all 48,000 compounds or so, about 13,000 (27%) showed an effect of 50% or more. This is one part of the list.
# Test system: Wolbachia pipientis
# Experiment: Anti-Wolbachia Cell-Based Screen
# Type: functional
# Parameters: scale not given: in the data most compounds retested in dose-response had high values
# Settings: 5 µM
row,Structure (SMILES),Percent Effect [%]
1,Cc1ccnc(OC[C@]23COC[C@H]2CN(C(=O)c2cnccn2)C3)n1,95.8
2,CN(Cc1coc(-c2ccccc2)n1)CC1CCCN1c1cccnn1 (stereo not drawn),26.49
3,Cc1nc(CN2CCO[C@H]3CN(C(=O)c4cccn4C)C[C@H]32)cs1,4.285
4,CCN1CCn2c(C)cnc2C12CCN(C(=O)NC)CC2.O=C(O)C(F)(F)F,106.5
5,Cc1nc(C)n(CC2CN(CCCc3ccccc3)CCO2)n1 (stereo not drawn),-18.17
6,Cc1cc(O)cc2c(=O)oc(CC(C)O)cc12 (stereo not drawn),-7.016
7,Cc1ccc(CN(C)Cc2cc(C3CC3)[nH]n2)c(O)n1,7.171
8,CC(CNC(=O)Nc1cn[nH]c1)N1CCCC1 (stereo not drawn),127.7
9,O=C(COCC1CCCO1)N1CCCN(Cc2ccccc2F)CC1 (stereo not drawn),-31.39
10,CN(C)CCN(C)S(=O)(=O)Cc1ccc(Br)cc1,-1.249
11,CC(C)Oc1cc(N2CCN(Cc3ccsc3)C(CCO)C2)nc(N)n1 (stereo not drawn),-3.773
12,O=C(CCS(=O)(=O)C1CCCC1)NCCc1cccc(O)c1,0.8082
13,Cc1ccc(C(=O)Nc2cn[nH]c2)cn1,2.995
14,O=C1NCCCCC1SCc1coc(-c2ccccc2)n1 (stereo not drawn),-18.22
15,CC(=O)c1ccc(NC(=O)NC(C(=O)N(C)C)C(C)C)cc1 (stereo not drawn),-8.422
16,Cc1ccccc1OCCC(=O)N1CCc2nc(C)n(C)c(=O)c2CC1,7.029
17,N[C@@H]1CCN(Cc2cccc(N3CCOCC3)c2)C[C@H]1O,-37.83
18,Cn1c(CN2CCCC2)nnc1C1CCCN(C(=O)N2CCOCC2)C1 (stereo not drawn),-16.59
19,Cc1ccsc1C(=O)N1CC(C(=O)NCC2CC2)C2(CCOCC2)C1 (stereo not drawn),12.17
20,Cc1ccc(C)n1-c1ccc(C(=O)NCCNc2ncccn2)cc1,4.736
21,CCOc1ccc(CNC(C)c2ccc3[nH]c(=O)[nH]c3c2)cc1 (stereo not drawn),115.8
22,CC(C)(C)c1cn2nc(N3CCCC(Cn4cncn4)C3)sc2n1 (stereo not drawn),16.07
23,CSc1cc2c(cc1NC(=O)NCC(C)(C)C(N)=O)OCCO2,-12.99
24,O=C(O)C(F)(F)F.O=C(c1cccc(Cl)c1)N1CCCC2(CCCNC2)C1 (stereo not drawn),-4.426
25,O=C(NCCN1CCOC1=O)c1ccc2sccc2c1,-4.154
26,COc1ccccc1CN1CCc2c(nc(-c3ccccn3)[nH]c2=O)C1,118.7

row,Structure (SMILES),Percent Effect [%]
1,NC(=O)N1CC[C@H]2CO[C@H](CNC(=O)c3ccnnc3)[C@H]2C1,-2.645
2,COc1cc2c(nn1)CCN(Cc1noc(CC(C)C)n1)C2,-12.11
3,CN(C)CC1CSCCCN1C(=O)Nc1ccc(C(C)(C)C)cc1 (stereo not drawn),-13.3
4,Clc1cc(N2CCC(N3CCCC3)CC2)nc2[nH]ccc12,113
5,COc1ncc(CN2C[C@@H]3C[C@@H](O)CN3C[C@@H]2Cc2ccccc2)cn1,106.8
6,CC(=O)N1CCCC1c1nc(N(C)C)ncc1-c1ccccc1 (stereo not drawn),120.4
7,CN(C)C[C@H]1OC[C@@H]2CCN(C(=O)Cc3cccs3)C[C@@H]21.O=C(O)C(F)(F)F,-1.59
8,CC(C)=CCN1CC2(CCN(Cc3ncc[nH]3)CC2)CC1=O,-7.691
9,Cc1cc(N2CCc3c(nc(C(C)C)n3C)C2)nc(N)n1,12.43
10,Cc1cc(C)n(CC2CCCCN2CC(=O)Nc2cccnc2)n1 (stereo not drawn),-5.388
11,Cc1ccoc1C(=O)NCCOc1ccc(C(F)(F)F)cn1,-4.463
12,CCN(CC)C1CCN(c2ncnc3c2CCN(C(=O)C2CC2)C3)C1 (stereo not drawn),-6.613
13,Cc1nn(C)c(N(C)C)c1CNCc1cccc(OCCN(C)C)c1,-12.69
14,O=C(N1CCCC1)N1C[C@H]2CCC[C@@]2(COCc2ccccn2)C1.O=C(O)C(F)(F)F,108.6
15,Cc1cc(CNc2cncc(C(=O)N(C)C)n2)c2[nH]c(C)c(C)c2c1,5.027
16,O=C(Nc1c(N2CCCC2)cccc1N1CCCC1)c1ccccn1,-1.766
17,Cn1c(C2CC2)nc2c1CCN(CCOc1ccc(C#N)cc1)C2,-1.848
18,Cc1nc(CN2CCN(CC(=O)Nc3c(C)cccc3C)CC2)no1,0.7695
19,OCCOCc1n[nH]c2c1CN(Cc1cccs1)C2,-8.945
20,CCc1ccc2c(c1)C(CCNC(=O)CSC(F)(F)F)C(=O)N2 (stereo not drawn),2.698
21,Cn1ccnc1C(=O)NC[C@H]1OC[C@@H]2CCN(S(C)(=O)=O)C[C@@H]21,-43.59
22,CC(C)Cc1cc(NC(=O)c2ccccc2)n(C)n1,80.95
23,Cc1oc(C(=O)O)cc1S(=O)(=O)Nc1c(F)cccc1-n1cccn1,-6.217
24,CCOc1ccnc(N2CCN(C(=O)C(C)(C)C#N)CC2)n1,0.4658
25,CN(CC(O)C1CC1)C(=O)c1ccc(-c2nc(C3CC3)n[nH]2)cc1 (stereo not drawn),-1.161
26,COc1ccc(C(=O)N2CC[C@H](CO)[C@H](O)C2)c(C)c1,-8.532

row,Structure (SMILES),Percent Effect [%]
1,O=S(=O)(Cc1ccccc1)NCCNc1ccc(-n2cccc2)nn1,11.81
2,C[C@]1(O)CN(CCC(N)=O)CC[C@@H]1Oc1cccc(F)c1,109.4
3,Oc1cccc(CNCCC2CCCO2)c1 (stereo not drawn),17.11
4,O=C1NCC(C(=O)Nc2ncc(Cc3cccc(F)c3)s2)N1 (stereo not drawn),100.2
5,CC(C)c1nc(CN2CCCCC2Cn2cncn2)cs1 (stereo not drawn),82.22
6,CC(C)c1nccn1C1CCCN(C(=O)c2ccc3c(c2)OCO3)C1 (stereo not drawn),-3.611
7,O=C(Cc1ccco1)N1C[C@H]2CCC[C@@]2(COc2cccnc2)C1,-23.92
8,Cc1ocnc1C(=O)N1CCC(c2nccn2Cc2ccncc2)CC1,10.72
9,Cl.O=C(NCCn1nc(C2CCNC2)c2cccnc21)C1CCC1 (stereo not drawn),119.3
10,CC(CC#N)N(C)Cc1ccc(F)cc1C#N (stereo not drawn),3.658
11,CCc1nc(CN2CCc3c(ncn3C3CC3)C2)cs1,49.69
12,COc1ccc(CN2CCCC2)cc1Oc1ccc2c(c1)CC(CN)O2 (stereo not drawn),-16.95
13,CCOCCOC(C)C(=O)Nc1ccc2[nH]c(C)cc2c1 (stereo not drawn),4.03
14,O=C(C1CCC1)N1C[C@@H]2CN(Cc3ccncc3)C(=O)[C@@H]2C1.O=C(O)C(F)(F)F,108.5
15,COc1ccsc1C(=O)NC1CCN(c2ccc(C#N)cc2)CC1,-30.88
16,Cc1cccc(C(=O)NCc2ccccc2)n1,112.9
17,COCCN1C[C@@H]2CCCO[C@@H]2[C@H](NC(=O)c2cnccn2)C1.O=C(O)C(F)(F)F,-16.42
18,O=CO.c1cc2nccc(CC3CCCN(C4CCOCC4)CC3)c2cn1 (stereo not drawn),113.5
19,O=C(NCCCN1CCC(OC2CCCCC2)CC1)C1CCCC1,-7.761
20,CCC(=O)Nc1ccc(F)cc1OC,-5.571
21,O=C(CCc1ccc(F)cc1)NCc1ccnc(NC2CC2)c1,-8.812
22,CN(C)CCNC(=O)c1nc2c(s1)CCCN2C(=O)C1CC1.O=C(O)C(F)(F)F,97.24
23,CCOCC1CN(C(=O)C2CCOCC2)Cc2cnn(C)c21 (stereo not drawn),76.58
24,Cc1ccc2c(c1)OC(C)CN2C(=O)c1c[nH]c(C)cc1=O (stereo not drawn),100.7
25,O=S(=O)(c1cccnc1)N1CCCC1COc1ccccc1 (stereo not drawn),-14.29
26,O=C(c1cc(F)cc(Cl)c1)N1C[C@@H]2CC[C@H](C1)N(Cc1ccccc1)C2,106.3

row,Structure (SMILES),Percent Effect [%]
1,CN1CCc2nnc(C3CCCN3S(=O)(=O)c3ccc(F)cc3)n2CC1 (stereo not drawn),101.3
2,CCN1CC2(CCC1=O)CCN(Cc1nncn1C(C)C)CC2,3.317
3,COc1cc(F)c(C(=O)NCc2ccon2)c(F)c1,-19.7
4,Cc1nc(-c2cnn(C)c2)sc1C(=O)NCc1cccc(CN(C)C)c1,4.14
5,Cc1ccc(C(=O)Nc2cc(F)ccc2OCC2CCCO2)cn1 (stereo not drawn),-10.64
6,N#Cc1c(C2CC2)cc(-c2ccc(O)cc2)nc1N,-0.3878
7,CCC(=O)N1CCC2(CCN(Cc3cccc(F)c3)CC2)CC1.O=C(O)C(F)(F)F,-2.197
8,Cc1occc1CNC(=O)C1(C)CCCN(C(=O)c2ccccc2)C1 (stereo not drawn),10.24
9,OCC1CCCN1c1cc(NCCc2c[nH]c3ccccc23)ncn1 (stereo not drawn),7.134
10,NCc1cnn(-c2ccccc2C(=O)N2CCCC(C(N)=O)C2)c1 (stereo not drawn),94.05
11,CC(C)c1cc(C(=O)NCCc2nc3c(s2)CCC3)n(C)n1,118.8
12,Cc1ccccc1OCC(O)CN1CCC(Cn2cccn2)CC1 (stereo not drawn),111.1
13,Nc1nccc(-c2c[nH]nc2C2CCCCC2)n1,-15.86
14,Cc1nn(C)c(C)c1OCC(=O)N1CCCCC1,-9.266
15,Cc1ccsc1CN1CC[C@H]2OCC[C@@]2(C(=O)N2CCCO2)C1.O=C(O)C(F)(F)F,103.7
16,CC(C)C(C(=O)N1CCC(Nc2cccnn2)CC1)n1cncn1 (stereo not drawn),1.287
17,Cc1nc(N2CCCC(OCc3ccccn3)C2)c2c(C)noc2n1 (stereo not drawn),99.09
18,CC(=O)NC1CCCN(C(=O)Nc2cnc3c(cnn3C(C)C)c2)C1 (stereo not drawn),-1.693
19,COCCOc1ccc(Cl)c(C(=O)N2CCN(CCO)CC2)n1,97.38
20,COCCN1CCO[C@@H]2CN(C(=O)Cc3ccc(F)cc3)CC[C@@H]2C1.O=C(O)C(F)(F)F,12.24
21,CNc1nc(C2CCCN2C(C)=O)nc2c1CN(C1CCCC1)CC2 (stereo not drawn),121.2
22,CN(C)C(=O)N1CC[C@H]2[C@H]1CCN2c1nncs1.O=C(O)C(F)(F)F,-1.539
23,Cc1nccn1CCCC(=O)N1CCN(c2cccnc2)CC1,-0.7063
24,CN(Cc1cc(Br)cn1C)C(=O)c1cc(Cl)ccn1,-3.777
25,COCCCNS(=O)(=O)c1cc(C)sc1C,1.598
